NPR1 antag – human Npr1 receptor antagonism; P16066; HEK293 hNpr1 GloSensor cGMP, ANP-stimulated luminescence; Potency, µM (doses to about 46.3 µM), for the others: at the top dose activity change, negative = inhibition, most hits filed as inhibitors; hit rate 1.6% among 76,000; AID 1347048; calls by dose curve; further: nearly all actives have a fitted effect of over 60% in size
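HEK293 cells stably expressing human Npr1 and cGMP GloSensor pGS-40F, loaded 2 h with 2% GloSensor reagent, given compound 30 min at room temperature. Luminescence read before and 20 min after 0.1 nM hNppA.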
GPT2 inhibitor – GPT2 alanine aminotransferase inhibition; AID 1671188; hit rate 0.25% among 100,000; Potency, µM (titrated, usually from 57.7 µM), for the others: at the top dose activity change, negative = inhibition, most hits filed as inhibitors; Q8TD30; Recombinant GPT2, coupled pyruvate oxidase/HRP Amplex Red fluorescence; further: nearly all actives have a fitted effect of over 60% in size
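Inhibition is scored from Amplex Red fluorescence generated when pyruvate oxidase and HRP act on pyruvate released by GPT2. Reactions contain 10ng/uL enzyme, 250uM a-KG and 2mM L-alanine and run 30 min at room temperature.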
HEK293 tox – HEK 293 cell cytotoxicity; Potency, µM (titrated, usually from 115 µM), for inactives: top-dose activity change, negative = cytotoxicity, most hits filed as inhibitors; hit rate 6.6% among 94,000; AID 1345083; HEK 293 viability, ATP luminescence (CellTiter-Glo), 48-72 h; further: nearly all actives have a fitted effect of over 60% in size
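HEK 293 seeded at 250 cells/well receive compound via pintool. After 48 or 72 hr at 37 degree Celsius, 5% CO2 and 95% humidity, CellTiter-Glo is dispensed and luminescence read following 10 min at room temperature.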
3T3 cytotox – cytotoxic compounds in NIH 3T3 cells. NIH 3T3 viability, CellTiter-Glo ATP luminescence, 48-72 h. Potency, µM (top dose mostly 96.7 µM), for the others: at the highest dose activity change, negative = cytotoxicity, most hits filed as inhibitors. hit rate 4.3% among 94,000. AID 1345082; further: nearly all actives have a fitted effect of over 55% in size
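ATP-dependent luminescence (CellTiter-Glo) served as the viability signal for NIH 3T3 cells treated with compound for 48 or 72 hr at 37 °C.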
FLuc inh – Photinus pyralis luciferase inhibition; purified P. pyralis luciferase, luminescence, biochemical; hit rate 2.5% among 76,000; Potency, µM (highest dose often 115 µM), most hits filed as inhibitors; further: nearly all actives have a fitted effect of over 65% in size
Target sequence (P08659 whole entry, looked up): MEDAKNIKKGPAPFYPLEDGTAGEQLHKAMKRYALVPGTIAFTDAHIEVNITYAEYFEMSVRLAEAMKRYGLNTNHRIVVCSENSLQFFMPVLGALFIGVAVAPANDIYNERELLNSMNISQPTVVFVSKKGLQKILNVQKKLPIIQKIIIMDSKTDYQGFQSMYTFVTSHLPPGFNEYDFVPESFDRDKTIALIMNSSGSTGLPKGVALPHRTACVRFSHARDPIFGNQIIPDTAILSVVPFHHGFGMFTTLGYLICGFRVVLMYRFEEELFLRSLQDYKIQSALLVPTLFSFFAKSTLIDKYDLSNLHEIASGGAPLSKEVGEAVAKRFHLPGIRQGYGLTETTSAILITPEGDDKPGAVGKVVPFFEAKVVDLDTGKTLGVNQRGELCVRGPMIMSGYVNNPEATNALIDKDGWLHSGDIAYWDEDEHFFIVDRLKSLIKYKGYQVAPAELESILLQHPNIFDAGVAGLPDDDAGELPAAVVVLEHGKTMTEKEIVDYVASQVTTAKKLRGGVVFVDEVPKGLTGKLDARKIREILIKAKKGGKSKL
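FLuc 10nM, D-luciferin 10uM, ATP 10uM, Mg acetate 10mM, Tris acetate pH 7.5, Tween/BSA; cpd qHTS; enzyme added last; CCD luminescence.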
Numbers without * were called inactive; i = inactive; ? = inconclusive; nt = no result given; ! = not confirmed by another sample; [ ] = remark or other dose. Only some compounds are listed: those with a hit (about 10% of all), similar ones and a draw of the others. Unless noted, the call rests on the fitted dose curve; in most records, active means well fitted curve in the direction sought with a large enough effect; inconclusive means small, poorly fitted or top-dose-only effect, or another doubt; inactive means no such curve, though single readings can be large; an effect the other way counts as inactive or inconclusive. On the % scale 0 is the no-effect control and ±100 the full control effect; potency means the concentration at half of the fitted maximal effect.

SMILES	NPR1 antag	GPT2 inhibitor	HEK293 tox	3T3 cytotox	FLuc inh
CSc1ccc(NC(=O)c2cc3c(N4CCSCC4)nc(C)cn3n2)cc1	-17%	i	?	?	i
Cc1ccc(C(=O)NCCn2ccn3nc(-c4ccc(C)c(C)c4)cc3c2=O)cc1	0%	-11%	-2%	-9%	i
O=C(Nc1cnc(-c2ccc(F)cc2)nc1)c1ccco1	-20%	i	?	-15%	3.5µM*
COc1ccc(NC2CCCN(C(=O)c3cc(C(C)=O)n[nH]3)C2)cc1OC (centres undefined)	-7%	?	2%	3%	i
Cc1ccccc1N1Cc2c(NCCc3ccc(F)cc3)ncnc2N(C)CC1=O	0%	i	?	?	i
O=C(O)CCn1ncc2cc(OCC3CCN(C(=O)CCC(F)(F)F)CC3)ccc21	6%[70.6 µM]	i	-9%[172 µM]	13µM*	i
O=C(c1c(F)cccc1F)N1CCC(n2cc(-c3nc(-c4ccccc4)no3)nn2)CC1	1.1µM*	-34%	?	?	i
CCC(NC(=O)c1cc(C(C)C)nn1C)c1ccc(S(C)(=O)=O)cc1 (centres undefined)	?	i	?	?	i
COc1ccc(C(=O)N2CCN(c3nccc(Nc4ccccc4Cl)n3)CC2)cc1	nt	-4%	?	?	nt
Cc1ccccc1C(=O)N1CCC2(CC1)CCN(CCc1ccccc1)c1ccccc1O2	2%	5%	28µM*	?	i
O=C(NCc1ccccc1)N1CCC2(CC1)CC(N(C(=O)c1ccccc1)C1CC1)CCO2 (centres undefined)	-16%	i	?	?	i
CCN(Cc1ccccc1)c1ncncc1-c1nc(-c2ccccc2)no1	-24%	-5%	79µM*	?	i
COc1ccccc1CN1CCNc2cnc(Oc3ccccc3)cc2C1	-14%[70.6 µM]	i	?	?	i
Cn1ccc2c(C(=O)NCc3cccnc3)nc(-c3cccc(F)c3)cc21	?	-1%[88.5 µM]	89µM*	?	i
COc1cccc(CN2CCOC3(CCN(Cc4ccc(Cl)cc4)CC3)C2=O)c1	?	-12%[88.5 µM]	?	?	i
Cc1ccc(SC2CCN(C(=O)c3cn(CCc4ccccc4)nn3)CC2)cc1	-2%	-2%	89µM*	?	i
COc1ccc(CCc2nc3nccc(-c4ccccn4)n3n2)cc1OC	1%	2%	-3%	-14%	i
COC(=O)NC1CCN(Cc2cccc(-c3ccc(SC)cc3)c2)CC1	nt	nt	?	32µM*	nt
COCc1cc(CC2(NCc3ccc(CO)o3)COC2)no1	13%[70.6 µM]	?	i	-1%[174 µM]	i
C#CCNC(=O)C1CCN(c2nccc(Nc3ccccc3Cl)n2)CC1	nt	4%	?	45µM*	nt
Cc1ccc(-n2c(C3CCN(C(=O)c4cc(-c5ccc(F)cc5)n[nH]4)CC3)n[nH]c2=O)cc1	-11%	i	-17%	?	i
O=C(c1n[nH]c2ccccc12)N1CC(c2nc(CCOCC3CC3)no2)C1	-3%	0%	-12%	-15%	i
O=C(Nc1cccc(F)c1)N1Cc2[nH]cnc2C[C@H]1c1nc(-c2ccccc2)no1	-19%[70.6 µM]	?	71µM*	?	i
Cn1ccc2c(C(=O)NCC3CCC(=O)N3)nc(-c3ccccc3C#N)cc21 (centres undefined)	-1%[70.6 µM]	-5%[88.5 µM]	?	25µM*	i
COc1cccc(CCC(=O)N2CCCC(Cc3nc(C4CCOCC4)no3)C2)c1 (centres undefined)	0%	i	-10%	-14%	i
SMILES	NPR1 antag	GPT2 inhibitor	HEK293 tox	3T3 cytotox	FLuc inh
Cc1ccc(CN(C(=O)c2ccco2)c2ccc(CC(=O)NCc3ccccc3)cc2)cc1	-18%	0%	35µM*	?	i
CN(CCc1ccccc1)C(=O)c1cc2c(s1)CCN(C(=O)c1ccc(Cl)cc1)C2	-22%	2%	-23%	-24%	i
CC1CCCC(O)CCC/C=C/c2cc(OS(=O)(=O)O)cc(O)c2C(=O)O1 (centres undefined)	nt	-7%[27.3 µM]	nt	nt	nt
COc1ccccc1-c1ccc(CN2CCCCC2C(=O)NC2CCCCC2)cc1 (centres undefined)	nt	nt	22µM*!	45µM*!	nt
Cc1nc(-c2cccc(Cl)c2)n(CC(=O)Nc2ccccc2)c(=O)c1CCO	-11%	-13%	45µM*	?	i
CN1CCC(Cn2ccc3c(N4CCOCC4)nc(-c4cccc(N5CCOCC5)c4)cc32)CC1	-1%	1%	?	32µM*	i
Cc1oc(C2CCN(C(=O)C3CCCN(S(=O)(=O)N4CCCC4)C3)CC2)nc1C(=O)N1CCCC1 (centres undefined)	nt	i	?	-26%	nt
CC(C)c1nc2c(c(-c3ccc(O)cc3)n1)CCN(Cc1ccc(F)cc1)CC2	3%	0%	?	?	i
Cc1cc2c(-c3cccc(S(C)(=O)=O)c3)nc(-c3c(C)noc3C)cc2[nH]1	?	-10%[88.5 µM]	?	8.9µM*	i
COc1ncccc1CNC[C@H]1Cn2c(-c3ccc(Cl)cc3)cnc2CO1	-24%[70.6 µM]	i	?	89µM*	i
O=C(NCCc1cnc[nH]1)c1nc(-c2ccccc2)cc2[nH]ccc12	-13%[70.6 µM]	1%[88.5 µM]	?	?	i
CCc1ccc(CNC(=O)C2(c3ccc(NC(C)=O)cc3)CCC2)cc1	0%	i	-9%	5%	i
O=C(c1ccccc1)N1CCCN(Cc2ccc3c(c2)OCO3)c2ccccc21	-4%	i	35µM*	?	i
Cc1ccc(Nc2ccnc(N3CCC(C(=O)Nc4ccccc4Cl)CC3)n2)cc1	nt	0%	?	40µM*	nt
CC(C)CNC(=O)Nc1cccc(-c2ccc(N3CCC(C)CC3)nn2)c1	7.1µM*	i	-8%	-20%	0.32µM*
COc1ccccc1-c1cccc(CN2CCCC(C(=O)N3CCN(c4ncccn4)CC3)C2)c1 (centres undefined)	nt	i	16µM*	?	nt
COc1ccc(CCC(=O)NC2CCN(c3cc(C(F)(F)F)nc(C)n3)CC2)cc1	-17%	-9%	-26%	-24%	i
COc1ccc(CN2CCOC[C@H](Oc3ccc(C(F)(F)F)cn3)C2)cc1	-21%[70.6 µM]	i	?	-23%[138 µM]	i
COc1ccc(NC(=O)[C@@H]2C[C@@H](c3ccc(F)cc3)N(CCOc3ccccc3)C2)cc1	?	-25%[88.5 µM]	?	?	i

From PubChem BioAssay
